This note sets out measurements from patent US20030175730, “Multivalent RNA aptamers and their expression in multicellular organisms” (published 2003).

For the assay, the target named is B52 (SRp55) full length (Drosophila melanogaster, UniProt P26686 P26686:1-350). Put plainly: EMSA; almost a factor of three. The conditions noted are these: tags: baculovirus/Sf9 expressed, SR protein purification; label: 32P-UTP; ssRNA. The protocol: All binding assays were performed in 20 μl volume in 1× binding buffer described above. A typical binding assay using labeled RNA contains about 20 finole of ³²P-labeled RNA probe and differing amounts (1-10 pmole) of B52 protein. A typical binding assay using the truncated versions of B52 contains 1 μl of the ³⁵S-labeled translation reaction mixture with 2 pmoles of unlabeled RNA transcript (the final concentration of RNAs in this reaction was 100 nM and concentration of the labeled B52 proteins was much lower). The reactions were allowed to equilibrate for 15-20 minutes at ambient temperature before being subjected to filter binding, gel shift, or UV crosslinking.
B52 (SRp55) full length, sequence (P26686 other isoform, or with tags, fused parts or gaps): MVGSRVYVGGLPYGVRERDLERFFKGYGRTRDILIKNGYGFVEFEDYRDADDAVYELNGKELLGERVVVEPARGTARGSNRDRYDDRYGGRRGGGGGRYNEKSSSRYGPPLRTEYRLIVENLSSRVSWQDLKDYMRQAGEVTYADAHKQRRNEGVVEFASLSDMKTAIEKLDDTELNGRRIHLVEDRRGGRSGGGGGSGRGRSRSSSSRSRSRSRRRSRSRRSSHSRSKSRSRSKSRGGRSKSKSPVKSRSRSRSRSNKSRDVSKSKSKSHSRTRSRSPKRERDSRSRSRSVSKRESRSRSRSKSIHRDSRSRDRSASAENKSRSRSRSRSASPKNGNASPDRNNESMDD
To determine the sequence/structure requirements for binding by B52, deletion and substitution mutations, and antisense constructs of BBS were designed in light of the shared sequence motif and predicted secondary structures (FIG. 4). These short RNA transcripts were produced by in vitro transcription of synthetic templates, and their affinity to B52 was assayed by band shift.
For orientation: Mobility shift assays separate free from complexed probe on a gel.
Take GGACGAUCAACCAGGCGACAGU: the binding signal was ~3 fold lower affinity than BBS-II.
